Records with an inconclusive call do not appear. Calls of active or inactive are those of the source. How the source made its calls, unless noted: active means hit-call score of the fitted dose curve at least 0.9, where 1 is the maximum; inconclusive means response in the unintended direction; inactive means score below 0.9.
How the values were obtained:
[1] = biological target: PGR (gene 5241) (UniProt P06401); assay: TOX21_PR_LUC_Followup_Agonist: Tox21 HEK293 Progesterone Receptor (PR) Agonism Luciferase Follow-Up Assay (AID 2283937; active means hit-call score of the fitted dose curve at least 0.9, where 1 is the maximum; inactive means score below 0.9)
Procedure, shortened: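 HEK293-PR-A-luc cells, conditioned 5 days in 10% charcoal-stripped FBS medium, seeded 3,000/well for 5 h, then compound-treated 16 h at 37C. ONE-Glo luminescence read after 30 min at room temperature; gain of signal versus DMSO.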

[2] = biological target: Estrogen receptor (Homo sapiens) (UniProt P03372); assay: CCTE_Deisenroth_AIME_384WELL_LUC_Active: CCTE's 384-well Estrogen Receptor Transactivation Assay with AIME metabolic competence (ERTA luciferase; metabolism positive), Deisenroth Lab (AID 2284030)
Procedure, shortened: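 Test chemicals (10-point series, 0.002 - 200 uM) were preincubated 2 hours with alginate-immobilized phenobarbital/beta-naphthoflavone-induced male Sprague Dawley rat liver S9; conditioned medium then went onto VM7Luc4E2 breast cells for 24 hour. Luciferase gain-of-signal fitted relative to 17beta-estradiol.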

[3] = biological target: Estrogen receptor (Homo sapiens) (UniProt P03372); assay: CCTE_Deisenroth_AIME_384WELL_LUC_Inactive: CCTE's 384-well Estrogen Receptor Transactivation Assay without AIME metabolic competence (ERTA luciferase; metabolism negative), Deisenroth Lab (AID 2284038);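 further: VM7Luc4E2 breast cells given medium preincubated 2 h with S9-free microspheres; hits raise estrogen receptor luciferase signal so potencies reflect agonists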
Procedure, shortened: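 Metabolism-negative mode: chemicals (10-point, 0.002–200 uM) held 2 h with alginate-water microspheres, then conditioned medium applied to VM7Luc4E2 cells for 24 h. Luciferase induction referenced to 17beta-estradiol.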

[4] = biological target: Estrogen receptor (Homo sapiens) (UniProt P03372); assay: CCTE_Deisenroth_AIME_384WELL_LUC_Shift: CCTE's 384-well Estrogen Receptor Transactivation Assay with AIME metabolic competence data shift (ERTA luciferase; difference in metabolism positive and negative), Deisenroth Lab (AID 2284041; active means hit-call score of the fitted dose curve at least 0.9, where 1 is the maximum; inactive means score below 0.9;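 further: shift is response with S9 minus without S9 so positive means metabolism raised ER signal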)
Procedure, shortened: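 Here, parent compounds undergo 2 h phase I metabolism by PB/BNF-induced rat S9 before 24 h transactivation in VM7Luc4E2 cells; the curve models S9-positive minus S9-negative response over a 10-point series.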

[5] = biological target: human Thromboxane A2 Receptor (TXA2), TBXA2R (gene 6915) (UniProt P21731); assay: NVS_GPCR_hTXA2: NovaScreen (NVS) G Protein-Coupled Receptor Assay for human Thromboxane A2 Receptor (TXA2) (AID 2283282);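 further: actives reduce bound radioligand signal relative to DMSO baseline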
Procedure, shortened: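 Cell-free radioligand binding on membrane protein from human platelets; radioligand displacement read by filter-based scintillation counting after 1 h. Primary screen in duplicate at 25 uM, actives then run in concentration series; loss of signal versus DMSO.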

[6] = biological target: human Beta-secretase (BACE), BACE1 (gene 23621) (UniProt P56817); assay: NVS_ENZ_hBACE: NovaScreen (NVS) Enzymatic Assay for human Beta-secretase (BACE) (AID 2283140);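 further: hits are inhibitors that reduce fluorescent substrate signal versus DMSO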
Procedure, shortened: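 Cell-free assay of recombinant Sf9-expressed human BACE with fluorescent substrate, read by fluorescence intensity after 1 h. Primary screen in duplicate at 25 uM; actives then run in concentration series; loss of signal relative to DMSO.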

[7] = tested on: frog Estrogen Receptor (ESR2), gene 100174814; assay: ATG_frER2_XSP1: Attagene TRANS-FACTORIAL Multi-Species (XSP1) HepG2 Assay for frog Estrogen Receptor (ESR2) (AID 2283774)
Procedure, shortened: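 HepG2 cells transiently transfected with GAL4-UAS multiplexed reporter units expressing chimeric NR-Gal4 proteins; reporter mRNA measured 24 h after dosing by RT-PCR, FAM labeling, HpaI digestion and capillary electrophoresis. Gain-of-signal relative to DMSO; 3 nM 6-alpha-fluorotestosterone present.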

[8] = tested on: zebrafish Estrogen Receptor (ESR2A), gene 317734; assay: ATG_zfER2a_XSP1: Attagene TRANS-FACTORIAL Multi-Species (XSP1) HepG2 Assay for zebrafish Estrogen Receptor (ESR2A) (AID 2283778)
Procedure, shortened: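 HepG2 cells transiently transfected with multiplexed GAL4-UAS reporter units and chimeric NR-GAL4 receptors; 24 h compound exposure with 3 nM 6-alpha-fluorotestosterone present. Reporter mRNA quantified by RT-PCR and capillary electrophoresis, gain-of-signal fitted relative to DMSO.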

[9] = biological target: chicken Estrogen Receptor (ESR1), ESR1 (gene 396099) (UniProt P06212); assay: ATG_chERa_XSP1: Attagene TRANS-FACTORIAL Multi-Species (XSP1) HepG2 Assay for chicken Estrogen Receptor (ESR1) (AID 2283779)
Procedure, shortened: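 HepG2 cells transiently transfected with multiplexed GAL4-UAS reporter units expressing chimeric NR-Gal4 proteins; 3 nM 6-alpha-fluorotestosterone present. Reporter mRNA measured 24 h after dosing by RT-PCR, FAM labelling, HpaI digest and capillary electrophoresis; gain of signal versus DMSO.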

[10] = tested on: turtle Estrogen Receptor (ESR1), gene 101933533; assay: ATG_trERa_XSP1: Attagene TRANS-FACTORIAL Multi-Species (XSP1) HepG2 Assay for turtle Estrogen Receptor (ESR1) (AID 2283781)
Procedure, shortened: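 HepG2 cells transiently transfected with GAL4-UAS reporter units and chimeric NR-Gal4 constructs, dosed for 24 h with 3 nM 6-alpha-fluorotestosterone present. Reporter mRNA was quantified by RT-PCR, fluorescent labelling and capillary electrophoresis, with gain of signal fitted relative to DMSO.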

[11] = ATG_M_19_XSP1: Attagene TRANS-FACTORIAL Multi-Species (XSP1) HepG2 Assay for M19 Transcription Factor (Internal Marker) (AID 2283798)
Procedure, shortened: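 HepG2 cells transiently transfected with multiplexed GAL4-UAS reporter units, dosed 24 h with 3 nM 6-alpha-fluorotestosterone present for partial AR stimulation. Reporter mRNA measured by RT-PCR with capillary electrophoresis; gain-of-signal fitted relative to DMSO.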

[12] = ATG_M_32_XSP1: Attagene TRANS-FACTORIAL Multi-Species (XSP1) HepG2 Assay for M32 Transcription Factor (Internal Marker) (AID 2283799)
Procedure, shortened: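 HepG2 cells transiently transfected with multi-species TRANS reporter units, dosed 24 h with 3 nM 6-alpha-fluorotestosterone present. Internal-marker reporter mRNA quantified by RT-PCR and capillary electrophoresis; positive-direction fit versus DMSO.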

[13] = tested on: zebrafish Peroxisome Proliferator-activated Receptor gamma (PPARg), gene 557037; assay: ATG_zfPPARg_XSP1: Attagene TRANS-FACTORIAL Multi-Species (XSP1) HepG2 Assay for zebrafish Peroxisome Proliferator-activated Receptor gamma (PPARg) (AID 2283801)
Procedure, shortened: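 HepG2 cells transiently transfected with GAL4-UAS reporter units including a zebrafish PPARg–GAL4 chimera, dosed 24 h with 3 nM 6-alpha-fluorotestosterone present. Reporter mRNA quantified by RT-PCR, FAM labelling, HpaI digestion and capillary electrophoresis; induction versus DMSO.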

[14] = tested on: turtle Thyroid Hormone Receptor, alpha (TRa), gene 101949057; assay: ATG_trTRa_XSP1: Attagene TRANS-FACTORIAL Multi-Species (XSP1) HepG2 Assay for turtle Thyroid Hormone Receptor, alpha (TRa) (AID 2283806)
Procedure, shortened: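 HepG2 cells transiently transfected with GAL4-UAS reporter units and chimeric receptor-Gal4 constructs, with 3 nM 6-alpha-fluorotestosterone present. Reporter mRNA was quantified 24 h after dosing by RT-PCR, 6-FAM labelling and capillary electrophoresis; gain of signal versus DMSO.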

[15] = biological target: zebrafish Thyroid Hormone Receptor alpha (TRa), thraa (gene 30670) (UniProt Q98867); assay: ATG_zfTRa_XSP1: Attagene TRANS-FACTORIAL Multi-Species (XSP1) HepG2 Assay for zebrafish Thyroid Hormone Receptor alpha (TRa) (AID 2283807)
Procedure, shortened: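 HepG2 cells transiently transfected with GAL4-UAS reporter units including a zebrafish TRa–Gal4 chimera, dosed 24 h with 3 nM 6-alpha-fluorotestosterone present. Reporter mRNA quantified by RT-PCR and capillary electrophoresis; gain versus DMSO.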

[16] = biological target: human Thyroid hormone Receptor beta (TRb), THRB (gene 7068) (UniProt P10828); assay: ATG_hTRb_XSP1: Attagene TRANS-FACTORIAL Multi-Species (XSP1) HepG2 Assay for human Thyroid hormone Receptor beta (TRb) (AID 2283808)
Procedure, shortened: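 HepG2 cells transiently transfected with reporter units driving GAL4-UAS reporters for chimeric NR-Gal4 proteins; 24 h chemical exposure with 3 nM 6-alpha-fluorotestosterone present. Reporter mRNA quantified by RT-PCR and capillary electrophoresis, gain of signal versus DMSO.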

[17] = biological target: zebrafish Thyroid Hormone Receptor beta (TRb), thrb (gene 30607) (UniProt Q9PVE4); assay: ATG_zfTRb_XSP1: Attagene TRANS-FACTORIAL Multi-Species (XSP1) HepG2 Assay for zebrafish Thyroid Hormone Receptor beta (TRb) (AID 2283809)
Procedure, shortened: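 HepG2 cells transiently transfected with multiplexed GAL4-UAS reporter units expressing chimeric zebrafish TRb–Gal4. Dosed 24 h with 3 nM 6-alpha-fluorotestosterone present; reporter mRNA measured by RT-PCR, HpaI digestion and capillary electrophoresis; gain of signal versus DMSO.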

[18] = tested on: zebrafish Estrogen Receptor (ER2b), gene 317733; assay: ATG_zfER2b_XSP2: Attagene TRANS-FACTORIAL Multi-Species (XSP2) HepG2 Assay for zebrafish Estrogen Receptor (ER2b) (AID 2283823);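 further: fitted upward as reporter gain over DMSO so potency reflects activation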
Procedure, shortened: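 Read-out: fluorescent reporter mRNA, measured by RT-PCR then capillary electrophoresis after HpaI digestion. HepG2 cells carried transiently transfected multi-reporter TRANS constructs (NR-Gal4 chimeras); 24 h chemical exposure; activity scored upward versus DMSO control.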

[19] = tested on: frog Estrogen Receptor (ER2), gene 100174814; assay: ATG_frER2_XSP2: Attagene TRANS-FACTORIAL Multi-Species (XSP2) HepG2 Assay for frog Estrogen Receptor (ER2) (AID 2283828)
Procedure, shortened: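 Human liver HepG2, transient MRTU transfection (TRANS format, exogenous NR–Gal4). 24 h cpd exposure. Total RNA → RT → PCR → FAM label → HpaI cut → CE. Positive direction vs DMSO.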

[20] = biological target: zebrafish Thyroid Hormone Receptor alpha (TRa), thraa (gene 30670) (UniProt Q98867); assay: ATG_zfTRa_XSP2: Attagene TRANS-FACTORIAL Multi-Species (XSP1) HepG2 Assay for zebrafish Thyroid Hormone Receptor alpha (TRa) (AID 2283832);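 further: actives raise zebrafish TRa-Gal4 reporter transcript above DMSO baseline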
Procedure, shortened: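 HepG2 transiently transfected with GAL4-UAS reporter units and chimeric zebrafish TRa-Gal4; reporter mRNA quantified after 24 h dosing by RT-PCR, HpaI digestion and capillary electrophoresis fluorescence. Gain of signal vs DMSO; XSP2 medium contains 3 nM 6-alpha-fluorotestosterone, 1.5 nM norgestrel.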

Measured: AC50

Sequence of zebrafish Thyroid Hormone Receptor alpha (TRa), thraa (gene 30670) (Q98867 whole entry, looked up, the tested form may be a part): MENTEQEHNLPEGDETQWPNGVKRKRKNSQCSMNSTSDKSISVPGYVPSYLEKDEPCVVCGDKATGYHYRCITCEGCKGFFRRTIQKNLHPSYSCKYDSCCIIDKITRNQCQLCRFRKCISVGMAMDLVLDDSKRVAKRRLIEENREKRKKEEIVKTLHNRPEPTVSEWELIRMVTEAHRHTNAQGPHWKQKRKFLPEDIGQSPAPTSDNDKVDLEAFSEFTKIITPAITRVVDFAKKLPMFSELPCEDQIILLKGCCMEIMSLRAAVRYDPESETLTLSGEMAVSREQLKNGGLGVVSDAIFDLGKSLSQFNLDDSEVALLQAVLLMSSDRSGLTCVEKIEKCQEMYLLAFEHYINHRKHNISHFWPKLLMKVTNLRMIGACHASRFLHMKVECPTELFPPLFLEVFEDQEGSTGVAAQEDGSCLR
Sequence of Estrogen receptor (Homo sapiens) (P03372 whole entry, looked up): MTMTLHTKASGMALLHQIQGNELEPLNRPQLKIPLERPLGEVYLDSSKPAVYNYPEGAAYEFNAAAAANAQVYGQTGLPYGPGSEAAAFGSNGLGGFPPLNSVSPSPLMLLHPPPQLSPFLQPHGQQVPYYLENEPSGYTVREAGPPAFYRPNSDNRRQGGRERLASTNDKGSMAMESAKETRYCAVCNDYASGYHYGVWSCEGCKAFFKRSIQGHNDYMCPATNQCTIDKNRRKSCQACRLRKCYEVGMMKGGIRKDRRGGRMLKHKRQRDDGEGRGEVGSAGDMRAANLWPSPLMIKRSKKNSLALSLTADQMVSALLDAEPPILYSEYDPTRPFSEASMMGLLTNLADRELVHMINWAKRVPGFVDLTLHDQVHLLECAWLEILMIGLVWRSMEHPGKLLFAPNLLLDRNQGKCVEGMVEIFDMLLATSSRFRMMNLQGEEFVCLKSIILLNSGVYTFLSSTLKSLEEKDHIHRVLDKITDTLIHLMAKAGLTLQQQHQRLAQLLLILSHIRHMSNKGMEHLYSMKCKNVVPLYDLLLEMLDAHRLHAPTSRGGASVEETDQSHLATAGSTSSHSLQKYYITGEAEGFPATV
Sequence of human Beta-secretase (BACE), BACE1 (gene 23621) (P56817 whole entry, looked up): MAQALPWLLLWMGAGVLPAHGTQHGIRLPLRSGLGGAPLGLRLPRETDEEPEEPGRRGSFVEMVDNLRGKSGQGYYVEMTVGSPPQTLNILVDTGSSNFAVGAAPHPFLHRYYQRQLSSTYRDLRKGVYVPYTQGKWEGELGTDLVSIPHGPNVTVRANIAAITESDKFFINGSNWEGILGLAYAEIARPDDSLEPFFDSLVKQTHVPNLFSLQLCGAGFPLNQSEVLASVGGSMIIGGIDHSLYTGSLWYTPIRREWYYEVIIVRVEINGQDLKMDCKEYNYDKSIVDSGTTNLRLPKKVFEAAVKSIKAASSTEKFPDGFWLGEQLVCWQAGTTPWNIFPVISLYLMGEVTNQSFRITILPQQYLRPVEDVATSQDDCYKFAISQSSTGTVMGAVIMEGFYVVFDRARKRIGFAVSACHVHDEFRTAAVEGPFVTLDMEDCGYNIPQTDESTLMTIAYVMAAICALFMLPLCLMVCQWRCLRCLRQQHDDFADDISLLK
Sequence of PGR (gene 5241) (P06401 whole entry, looked up): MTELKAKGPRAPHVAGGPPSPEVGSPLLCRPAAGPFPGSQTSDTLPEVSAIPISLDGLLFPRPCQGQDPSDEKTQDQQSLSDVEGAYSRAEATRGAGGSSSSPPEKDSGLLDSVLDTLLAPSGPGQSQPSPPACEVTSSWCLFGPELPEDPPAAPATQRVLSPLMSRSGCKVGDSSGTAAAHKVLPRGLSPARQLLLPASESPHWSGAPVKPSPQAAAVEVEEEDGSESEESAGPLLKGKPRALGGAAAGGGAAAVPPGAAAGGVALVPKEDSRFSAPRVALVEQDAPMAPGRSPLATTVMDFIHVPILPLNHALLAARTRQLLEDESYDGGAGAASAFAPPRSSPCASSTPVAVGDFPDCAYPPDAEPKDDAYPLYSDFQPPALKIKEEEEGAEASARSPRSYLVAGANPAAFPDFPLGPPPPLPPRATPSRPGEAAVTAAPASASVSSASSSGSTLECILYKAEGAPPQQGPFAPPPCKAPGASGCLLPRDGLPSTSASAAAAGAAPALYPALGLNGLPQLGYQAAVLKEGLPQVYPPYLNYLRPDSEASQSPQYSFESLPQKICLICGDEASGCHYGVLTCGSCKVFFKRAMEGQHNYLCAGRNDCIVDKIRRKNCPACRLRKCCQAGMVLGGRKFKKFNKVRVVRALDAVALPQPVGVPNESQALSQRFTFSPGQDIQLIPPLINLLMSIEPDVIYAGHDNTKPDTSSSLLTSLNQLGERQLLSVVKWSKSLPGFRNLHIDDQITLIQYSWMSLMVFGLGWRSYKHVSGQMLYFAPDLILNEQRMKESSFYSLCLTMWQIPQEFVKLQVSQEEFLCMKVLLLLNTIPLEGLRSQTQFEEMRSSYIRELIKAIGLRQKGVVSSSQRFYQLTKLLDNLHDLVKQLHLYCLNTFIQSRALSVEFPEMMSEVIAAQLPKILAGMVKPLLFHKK
Sequence of chicken Estrogen Receptor (ESR1), ESR1 (gene 396099) (P06212 whole entry, looked up, the tested form may be a part): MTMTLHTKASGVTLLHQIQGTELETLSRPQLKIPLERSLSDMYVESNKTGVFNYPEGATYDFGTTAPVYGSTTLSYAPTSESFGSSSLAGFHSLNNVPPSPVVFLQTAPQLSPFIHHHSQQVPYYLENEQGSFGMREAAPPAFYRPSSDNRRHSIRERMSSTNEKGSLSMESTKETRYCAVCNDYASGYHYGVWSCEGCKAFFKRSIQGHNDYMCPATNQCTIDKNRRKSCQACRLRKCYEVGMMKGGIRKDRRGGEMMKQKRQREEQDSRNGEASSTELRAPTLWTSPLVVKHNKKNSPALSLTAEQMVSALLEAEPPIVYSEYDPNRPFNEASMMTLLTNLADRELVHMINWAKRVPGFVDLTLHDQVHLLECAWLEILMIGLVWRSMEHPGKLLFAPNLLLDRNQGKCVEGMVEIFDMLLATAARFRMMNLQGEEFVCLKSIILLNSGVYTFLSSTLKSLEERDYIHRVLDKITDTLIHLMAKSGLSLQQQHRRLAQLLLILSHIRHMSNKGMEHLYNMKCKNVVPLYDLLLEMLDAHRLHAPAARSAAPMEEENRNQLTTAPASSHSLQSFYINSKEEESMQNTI
Sequence of human Thromboxane A2 Receptor (TXA2), TBXA2R (gene 6915) (P21731 whole entry, looked up): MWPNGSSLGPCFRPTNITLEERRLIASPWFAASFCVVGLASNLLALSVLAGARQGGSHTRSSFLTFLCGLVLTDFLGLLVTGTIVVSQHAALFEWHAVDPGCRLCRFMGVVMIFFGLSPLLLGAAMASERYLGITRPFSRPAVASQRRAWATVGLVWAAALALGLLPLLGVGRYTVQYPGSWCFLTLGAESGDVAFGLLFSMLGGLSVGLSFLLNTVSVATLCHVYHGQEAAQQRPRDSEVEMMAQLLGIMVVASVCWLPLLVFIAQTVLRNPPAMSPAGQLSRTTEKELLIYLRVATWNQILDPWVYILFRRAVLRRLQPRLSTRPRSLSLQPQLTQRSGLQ
Sequence of human Thyroid hormone Receptor beta (TRb), THRB (gene 7068) (P10828 whole entry, looked up, the tested form may be a part): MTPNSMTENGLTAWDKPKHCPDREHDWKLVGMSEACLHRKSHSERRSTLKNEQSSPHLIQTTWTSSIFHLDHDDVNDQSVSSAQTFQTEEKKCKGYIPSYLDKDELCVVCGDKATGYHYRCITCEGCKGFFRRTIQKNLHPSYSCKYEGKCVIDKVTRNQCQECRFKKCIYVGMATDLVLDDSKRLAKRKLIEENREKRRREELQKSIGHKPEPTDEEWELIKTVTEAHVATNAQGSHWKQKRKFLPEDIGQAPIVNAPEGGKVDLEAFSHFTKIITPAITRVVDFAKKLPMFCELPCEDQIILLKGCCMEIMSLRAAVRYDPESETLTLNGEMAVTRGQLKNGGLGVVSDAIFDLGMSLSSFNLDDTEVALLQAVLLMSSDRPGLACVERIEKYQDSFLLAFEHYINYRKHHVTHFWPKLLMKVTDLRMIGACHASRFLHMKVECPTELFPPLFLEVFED
Sequence of zebrafish Thyroid Hormone Receptor beta (TRb), thrb (gene 30607) (Q9PVE4 whole entry, looked up, the tested form may be a part): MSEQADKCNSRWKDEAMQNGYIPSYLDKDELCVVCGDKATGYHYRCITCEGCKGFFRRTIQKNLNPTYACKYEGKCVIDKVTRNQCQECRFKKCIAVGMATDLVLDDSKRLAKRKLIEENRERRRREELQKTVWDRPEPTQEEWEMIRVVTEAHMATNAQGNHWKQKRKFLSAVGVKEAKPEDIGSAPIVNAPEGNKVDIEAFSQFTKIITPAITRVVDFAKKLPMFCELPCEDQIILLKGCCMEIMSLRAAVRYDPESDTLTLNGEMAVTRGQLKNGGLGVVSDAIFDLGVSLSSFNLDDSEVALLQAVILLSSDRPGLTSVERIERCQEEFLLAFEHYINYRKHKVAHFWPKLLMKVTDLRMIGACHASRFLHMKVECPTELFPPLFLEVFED

N#Cc1cc(I)c(O)c(I)c1
inactive: [1]

CCCC=NO
inactive: [2] | [3] | [4]

O=c1[nH]c(Cl)c(Cl)cc1Cl
active: [5] 0.631 µM

CC(C)COP(=O)(OCC(C)C)OCC(C)C
inactive: [6]

CC(C)(c1cc(Cl)c(O)c(Cl)c1)c1cc(Cl)c(O)c(Cl)c1
active: [7] 3.55 µM | [8] 2.02 µM | [9] 24.3 µM | [10] 23.9 µM | [15] 17.9 µM | [18] 25.7 µM | [19] 5.92 µM
inactive: [11] | [12] | [13] | [14] | [16] | [17] | [20]

CC1OC(C)OC(C)O1 (stereo not given)
inactive: [5]

Cc1cc(C)c(C2=C(OC(=O)CC(C)(C)C)C3(CCCC3)OC2=O)c(C)c1
inactive: [2] | [3] | [4]

O=c1c2ccccc2c(=O)c2c1cc(Cl)c1[nH]c3c([nH]c12)c(Cl)cc1c(=O)c2ccccc2c(=O)c13
active: [6] 12.4 µM

C[C@]12CC[C@H]3[C@@H](CC[C@@]45O[C@@H]4C(O)=C(C#N)C[C@]35C)[C@@H]1CC[C@@H]2O
inactive: [1]

CC(C)CCCCCCCOC(=O)c1ccccc1C(=O)OCCCCCCCC(C)C
inactive: [7] | [8] | [9] | [10] | [11] | [12] | [13] | [14] | [15] | [16] | [17] | [18] | [19] | [20]
